# Experimental data reported in PubChem BioAssay AID624489 (Broad Institute, 2012).
# Results with a measured potency or affinity are listed apart. The source made the active and inactive calls.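 Rule for the calls: active = compounds with a falling luminescence curve whose half-maximal concentration is at most twice the top valid dose; inconclusive = flat fit between -70 and -30 percent, or poor fit; inactive = the rest.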
# Assay: viability loss in MITF-independent A375 cells – cell-based, CellTiter-Glo luminescence, dry powder, set 2, counter-screen for MITF inhibitor project, dose response (AID 624489)
# Conditions: A375 melanoma viability, CellTiter-Glo ATP luminescence, 24 h; series mostly up to 35 µM
row,Structure (SMILES),outcome
1,O=C1C(NS(=O)(=O)c2ccc(Br)cc2)=C(N2CCN(c3ccccc3)CC2)C(=O)c2ccccc21,inactive
2,C=CCNC1=C(NS(=O)(=O)c2cccs2)C(=O)c2ccccc2C1=O,inactive
3,C=CCNC1=C(NCC=C)C(=O)c2ccccc2C1=O,inactive
4,C=CCNC1=C(NC(=O)c2ccccc2)C(=O)c2ccccc2C1=O,inactive
5,COc1ccc(C2=C(NC(=O)c3ccc(OC)cc3-c3cccc(OC)c3)C(=O)c3ccccc3C2=O)cc1,inactive
